Assay results from the supplement of paper PMC10849652.
Targets with a hit are over-represented here; the source holds about 8,800 in all. About 0.5% of all pairs of compound and target were hits.

Legend:
Test in all cases: log2 fold change, soluble protein after heating vs DMSO (PISA); higher = thermal stabilisation; K562 lysate, 10 uM; active = over 0.2 and 3.5 SD of the protein, either way, in both replicates (recomputed)
[1] = compound: C#Cc1cccc(Nc2ncnc3cc(OCCOC)c(OCCOC)cc23)c1 [erlotinib]
Outline: (§1)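 The values are log-two fold changes in thermal stability compared with solvent controls and come from duplicates. They were obtained by TMTpro 16plex LC-MS/MS, with channel sums equalised, on the supernatant after 21,000xg for 90 min. That supernatant came from crude K562 extract at 1 mg/mL protein treated with 10 μM compound for 30 min, heated for 3 min across 48°C-58°C, pooled and brought to 0.5% NP-40 at 4°C.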

[2] = compound: C/C(=N\NC(=O)C1=CC(=CC=C1)S(=O)(=O)N2CCOCC2)/C3=C(C=CC(=C3)Cl)O
Outline: as §1

[3] = compound: C1=CC(=CC=C1C2=NC3=C(N2)C=C(C=C3)C(=O)N)OC4=CC=C(C=C4)Cl
Outline: as §1

[4] = compound: C1=CC2=C(C=CC(=C2)/C=C\3/C(=O)NC(=NCC4=CC=CS4)S3)N=C1
Outline: as §1

[5] = compound: C1=CC2=NC=CN=C2C=C1/C=C/3\C(=O)NC(=O)S3
Outline: as §1

[6] = compound: C1=CC=C(C=C1)C2=NC(=C(N2)C3=CC=NC=C3)C4=CC(=C(C=C4)Cl)O
Outline: as §1

[7] = compound: C1=CC=C2C(=C1)C3=NNC4=CC=CC(=C43)C2=O
Outline: as §1

[8] = compound: C1CCN(C1)C(=O)NC2=CC=CC(=C2)NC3=NC=C(C(=N3)NCCC4=CN=CN4)Br
Outline: as §1

[9] = compound: C1CN(CCC1(CC2=CC=C(C=C2)Cl)N)C3=NC=NC4=C3C=CN4
Outline: as §1

[10] = compound: C1COCCN1CCN2C3=CC=CC=C3N=C2NC(=O)C4=CC(=CC=C4)[N+](=O)[O-] [IRAK-1-4 Inhibitor I]
Outline: as §1

[11] = compound: C=CC(=O)N1CCC[C@@H](n2nc(-c3ccc(Oc4ccccc4)cc3)c3c(N)ncnc32)C1 [ibrutinib]
Outline: as §1

[12] = compound: CC(=O)c1cnc2ccc(-c3cc(Cl)c(O)c(Cl)c3)nc2c1N[C@H]1CC[C@H](CN(C)C)CC1
Outline: as §1

[13] = compound: CC(C)(C)Cn1c(N)nc2ccc(-c3[nH]c(C(C)(C)C)nc3-c3ccc(F)cc3)nc21 [ralimetinib]
Outline: as §1

[14] = compound: CC(C)(O)CC(=O)NCCn1ccc2ncnc(Nc3ccc(Oc4cccc(C(F)(F)F)c4)c(Cl)c3)c21
Outline: as §1

[15] = compound: CC(C)C1=C2N=C(C=C(N2N=C1)NCC3=CC=CC=C3)NCCCCCCN
Outline: as §1

[16] = compound: CC1=C(C(CC(=O)N1)C2=CC=C(C=C2)C(F)(F)F)C(=O)NC3=C(C=C4C(=C3)C=NN4)F
Outline: as §1

[17] = compound: CC1=C(C2=C(C=C1)C(=O)C3=CC=CC=C3N2CCCN)C
Outline: as §1

[18] = compound: CC1=C(C=C(C=C1)NC(=O)C2=CC(=CC=C2)C(C)(C)C#N)NC3=CC4=C(C=C3)N=CN(C4=O)C
Outline: as §1

[19] = compound: CC1=C(C=C(C=C1)NC(=O)C2=CC(=CC=C2)N(C)C)NC(=O)C3=CC=C(C=C3)O
Outline: as §1

[20] = compound: CC1=CC=C(C=C1)SC2=C3C=C(SC3=CN=C2)C(=O)N
Outline: as §1

Measured: log2 fold change

DES (UniProt P17661)
UniProt P17661, sequence (P17661 whole entry, looked up): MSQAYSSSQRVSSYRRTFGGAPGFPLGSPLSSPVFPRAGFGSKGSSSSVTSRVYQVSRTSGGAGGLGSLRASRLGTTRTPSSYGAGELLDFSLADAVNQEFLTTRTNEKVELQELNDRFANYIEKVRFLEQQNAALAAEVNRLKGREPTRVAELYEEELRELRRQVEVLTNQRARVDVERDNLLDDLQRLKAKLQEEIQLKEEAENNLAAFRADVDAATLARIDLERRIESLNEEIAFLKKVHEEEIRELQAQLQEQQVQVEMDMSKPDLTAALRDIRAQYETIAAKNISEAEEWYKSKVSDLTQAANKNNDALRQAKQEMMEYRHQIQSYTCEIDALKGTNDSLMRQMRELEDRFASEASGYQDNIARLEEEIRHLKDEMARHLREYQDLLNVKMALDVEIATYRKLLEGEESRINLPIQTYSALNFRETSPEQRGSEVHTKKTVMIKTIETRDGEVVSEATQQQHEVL
inactive: [1] 0.014 | [2] 0.012 | [3] 0.023 | [4] -0.074 | [5] -0.016 | [6] -0.026 | [7] -0.018 | [8] 0.048 | [9] 0.1 | [10] 0.09 | [11] 0.044 | [12] 0 | [13] 0.025 | [14] -0.16 | [15] -0.01 | [16] -0.026 | [17] -0.045 | [18] 0.057 | [19] -0.017 | [20] -0.057

CSK (UniProt P41240)
UniProt P41240, sequence (P41240 whole entry, looked up): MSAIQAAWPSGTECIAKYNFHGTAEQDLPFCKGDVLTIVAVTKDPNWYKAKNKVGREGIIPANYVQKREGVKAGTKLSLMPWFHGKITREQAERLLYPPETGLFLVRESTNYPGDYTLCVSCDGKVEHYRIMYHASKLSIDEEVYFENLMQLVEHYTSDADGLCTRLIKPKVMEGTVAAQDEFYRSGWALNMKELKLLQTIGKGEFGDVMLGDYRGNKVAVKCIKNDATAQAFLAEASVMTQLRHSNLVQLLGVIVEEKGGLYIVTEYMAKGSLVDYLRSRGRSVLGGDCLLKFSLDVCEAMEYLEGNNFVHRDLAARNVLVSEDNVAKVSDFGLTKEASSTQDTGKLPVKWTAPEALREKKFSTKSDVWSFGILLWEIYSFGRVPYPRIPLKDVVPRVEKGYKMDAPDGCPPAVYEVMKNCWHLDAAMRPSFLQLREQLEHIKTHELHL
active: [11] 0.891 | [18] 0.626
inactive: [1] 0.045 | [2] -0.025 | [3] -0.004 | [4] -0.028 | [5] -0.035 | [6] 0.031 | [7] 0.106 | [8] 0.107 | [9] 0.033 | [10] 0.053 | [12] 0.242 | [13] 0 | [14] 0.181 | [15] 0 | [16] -0.086 | [17] -0.04 | [19] -0.015 | [20] -0.054

CMPK2 (UniProt Q5EBM0)
UniProt Q5EBM0, sequence (Q5EBM0 whole entry, looked up): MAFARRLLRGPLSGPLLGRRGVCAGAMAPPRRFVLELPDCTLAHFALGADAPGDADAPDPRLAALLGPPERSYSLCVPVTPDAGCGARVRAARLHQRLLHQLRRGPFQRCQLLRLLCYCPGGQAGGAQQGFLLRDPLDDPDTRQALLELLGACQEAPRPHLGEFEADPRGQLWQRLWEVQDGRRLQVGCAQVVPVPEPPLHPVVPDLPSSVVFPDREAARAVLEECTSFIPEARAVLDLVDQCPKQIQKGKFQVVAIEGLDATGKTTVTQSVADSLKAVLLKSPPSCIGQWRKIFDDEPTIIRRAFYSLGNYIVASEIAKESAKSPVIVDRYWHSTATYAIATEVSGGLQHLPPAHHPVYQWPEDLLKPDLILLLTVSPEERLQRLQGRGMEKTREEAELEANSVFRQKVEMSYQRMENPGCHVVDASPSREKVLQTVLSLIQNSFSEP
inactive: [1] -0.019 | [2] 0.07 | [3] 0.006 | [4] -0.035 | [5] -0.016 | [6] 0.004 | [7] -0.038 | [8] -0.03 | [9] 0.031 | [10] 0.024 | [11] 0.012 | [12] 0.045 | [13] -0.012 | [14] 0.012 | [15] 0.026 | [16] 0.014 | [17] 0.027 | [18] 0.009 | [19] -0.018 | [20] -0.01

CYP51A1 (UniProt Q16850)
UniProt Q16850, sequence (Q16850 whole entry, looked up): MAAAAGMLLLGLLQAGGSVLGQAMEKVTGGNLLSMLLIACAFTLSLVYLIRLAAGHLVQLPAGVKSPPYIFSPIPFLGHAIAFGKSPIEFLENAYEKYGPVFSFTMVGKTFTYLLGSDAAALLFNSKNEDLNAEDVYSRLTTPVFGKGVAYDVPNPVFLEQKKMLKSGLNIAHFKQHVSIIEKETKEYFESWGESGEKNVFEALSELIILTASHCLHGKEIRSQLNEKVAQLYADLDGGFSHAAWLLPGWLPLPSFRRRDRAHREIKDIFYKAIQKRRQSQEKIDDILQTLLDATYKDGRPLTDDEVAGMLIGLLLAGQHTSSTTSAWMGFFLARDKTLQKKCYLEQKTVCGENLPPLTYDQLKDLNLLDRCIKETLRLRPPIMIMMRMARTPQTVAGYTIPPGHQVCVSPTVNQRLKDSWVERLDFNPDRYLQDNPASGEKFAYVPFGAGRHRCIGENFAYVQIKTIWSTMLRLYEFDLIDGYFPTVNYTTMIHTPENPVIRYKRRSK
inactive: [1] -0.029 | [2] 0.045 | [3] 0.193 | [4] 0.058 | [5] -0.087 | [6] -0.041 | [7] 0.118 | [8] -0.092 | [9] -0.023 | [10] 0.043 | [12] -0.025 | [13] -0.025 | [14] 0.101 | [15] 0.038 | [16] -0.017 | [17] -0.031 | [18] -0.093 | [19] 0.014 | [20] -0.099
active: [11] 0.601

DIAPH1 (UniProt O60610)
UniProt O60610, sequence (O60610 whole entry, looked up): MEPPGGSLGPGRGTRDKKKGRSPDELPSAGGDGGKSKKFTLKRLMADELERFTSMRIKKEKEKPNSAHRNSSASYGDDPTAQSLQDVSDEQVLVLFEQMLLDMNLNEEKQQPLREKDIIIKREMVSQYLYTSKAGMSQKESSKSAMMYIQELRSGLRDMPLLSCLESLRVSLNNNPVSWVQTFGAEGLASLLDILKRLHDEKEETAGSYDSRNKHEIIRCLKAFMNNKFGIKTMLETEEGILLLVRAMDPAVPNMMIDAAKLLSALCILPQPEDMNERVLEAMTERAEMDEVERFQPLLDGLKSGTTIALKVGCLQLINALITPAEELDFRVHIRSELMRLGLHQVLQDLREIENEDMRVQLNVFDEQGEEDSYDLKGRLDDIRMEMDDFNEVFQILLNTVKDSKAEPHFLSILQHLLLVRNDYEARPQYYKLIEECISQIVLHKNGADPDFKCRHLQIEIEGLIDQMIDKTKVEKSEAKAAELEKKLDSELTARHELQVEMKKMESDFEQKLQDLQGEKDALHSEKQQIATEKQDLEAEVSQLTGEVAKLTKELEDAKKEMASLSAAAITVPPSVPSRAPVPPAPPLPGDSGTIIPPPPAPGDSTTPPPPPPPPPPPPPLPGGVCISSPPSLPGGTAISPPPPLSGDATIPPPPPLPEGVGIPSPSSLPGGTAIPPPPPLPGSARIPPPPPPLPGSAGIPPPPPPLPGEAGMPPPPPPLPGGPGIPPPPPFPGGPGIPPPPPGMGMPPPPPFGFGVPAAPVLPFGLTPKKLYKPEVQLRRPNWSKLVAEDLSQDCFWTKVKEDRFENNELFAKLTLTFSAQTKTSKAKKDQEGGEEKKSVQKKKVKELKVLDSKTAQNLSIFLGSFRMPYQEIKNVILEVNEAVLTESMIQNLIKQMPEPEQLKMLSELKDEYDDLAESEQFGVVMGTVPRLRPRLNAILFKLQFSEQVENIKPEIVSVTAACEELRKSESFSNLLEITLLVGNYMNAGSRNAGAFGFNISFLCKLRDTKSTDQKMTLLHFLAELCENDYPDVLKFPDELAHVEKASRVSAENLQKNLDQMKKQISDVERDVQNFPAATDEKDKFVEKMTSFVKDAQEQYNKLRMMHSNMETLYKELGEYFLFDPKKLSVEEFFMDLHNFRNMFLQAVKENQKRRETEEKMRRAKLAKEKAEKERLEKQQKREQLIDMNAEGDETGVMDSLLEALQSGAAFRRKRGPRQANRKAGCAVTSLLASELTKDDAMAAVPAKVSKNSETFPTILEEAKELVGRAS
inactive: [1] -0.004 | [2] -0.006 | [3] 0.002 | [4] 0.007 | [5] -0.002 | [6] -0.001 | [7] -0.006 | [8] -0.01 | [9] -0.001 | [10] -0.007 | [11] -0.028 | [12] -0.004 | [13] -0.006 | [14] 0.005 | [15] -0.01 | [16] -0.009 | [17] 0.003 | [18] -0.004 | [19] 0.001 | [20] 0.004

DFFB (UniProt O76075)
UniProt O76075, sequence (O76075 whole entry, looked up): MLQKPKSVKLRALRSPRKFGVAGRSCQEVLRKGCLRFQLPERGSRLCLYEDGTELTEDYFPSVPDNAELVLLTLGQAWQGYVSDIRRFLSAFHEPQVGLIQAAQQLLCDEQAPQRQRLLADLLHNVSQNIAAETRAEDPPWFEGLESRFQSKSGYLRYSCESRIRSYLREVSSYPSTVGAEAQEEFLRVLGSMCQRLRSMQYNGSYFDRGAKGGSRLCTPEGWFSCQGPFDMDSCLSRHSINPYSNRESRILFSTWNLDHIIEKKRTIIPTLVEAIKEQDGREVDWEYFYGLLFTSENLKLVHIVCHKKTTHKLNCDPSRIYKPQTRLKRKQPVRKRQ
inactive: [1] -0.055 | [2] 0.062 | [3] 0.071 | [4] 0.048 | [5] 0.084 | [6] 0.047 | [7] 0 | [8] 0.013 | [9] -0.019 | [10] 0.008 | [11] 0.076 | [12] -0.01 | [13] 0.054 | [14] -0.068 | [15] -0.027 | [16] 0.044 | [17] 0.08 | [18] 0.033 | [19] -0.07 | [20] -0.039

CSDE1 isoform 4 (UniProt O75534)
UniProt O75534, sequence (O75534 whole entry, looked up): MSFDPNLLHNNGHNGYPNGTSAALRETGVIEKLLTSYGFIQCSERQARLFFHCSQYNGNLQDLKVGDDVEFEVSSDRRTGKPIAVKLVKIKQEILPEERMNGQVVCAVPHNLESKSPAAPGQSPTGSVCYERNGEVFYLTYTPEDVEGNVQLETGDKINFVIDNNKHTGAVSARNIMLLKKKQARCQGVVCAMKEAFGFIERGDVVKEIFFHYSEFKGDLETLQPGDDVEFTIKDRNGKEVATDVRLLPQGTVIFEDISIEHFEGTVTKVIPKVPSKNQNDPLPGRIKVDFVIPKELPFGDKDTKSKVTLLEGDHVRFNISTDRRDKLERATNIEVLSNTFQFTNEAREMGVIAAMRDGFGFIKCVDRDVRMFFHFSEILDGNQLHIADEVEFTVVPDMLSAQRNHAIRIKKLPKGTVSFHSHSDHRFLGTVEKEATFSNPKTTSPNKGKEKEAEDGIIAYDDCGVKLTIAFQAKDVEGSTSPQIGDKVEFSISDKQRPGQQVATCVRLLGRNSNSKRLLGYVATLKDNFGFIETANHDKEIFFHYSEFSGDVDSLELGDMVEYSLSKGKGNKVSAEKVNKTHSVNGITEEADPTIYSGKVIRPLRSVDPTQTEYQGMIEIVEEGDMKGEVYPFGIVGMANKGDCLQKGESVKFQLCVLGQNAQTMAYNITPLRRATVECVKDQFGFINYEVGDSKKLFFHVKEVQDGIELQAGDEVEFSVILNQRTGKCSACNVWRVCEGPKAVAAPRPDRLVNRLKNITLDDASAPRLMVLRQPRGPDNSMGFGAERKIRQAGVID
inactive: [1] -0.025 | [2] 0.009 | [3] -0.035 | [4] 0.001 | [5] -0.023 | [6] -0.021 | [7] -0.002 | [8] 0.016 | [9] -0.001 | [10] -0.017 | [11] -0.007 | [12] -0.003 | [13] 0.017 | [14] 0.03 | [15] 0.003 | [16] -0.013 | [17] 0.004 | [18] -0.022 | [19] 0.012 | [20] 0.009

DHRS11 (UniProt Q6UWP2)
UniProt Q6UWP2, sequence (Q6UWP2 whole entry, looked up): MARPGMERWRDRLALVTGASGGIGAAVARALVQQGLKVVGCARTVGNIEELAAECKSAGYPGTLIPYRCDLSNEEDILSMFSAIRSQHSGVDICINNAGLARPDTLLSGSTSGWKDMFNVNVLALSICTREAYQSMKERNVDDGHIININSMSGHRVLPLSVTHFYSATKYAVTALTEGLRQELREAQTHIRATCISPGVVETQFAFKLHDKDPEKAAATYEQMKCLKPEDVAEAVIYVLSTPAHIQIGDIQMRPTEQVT
inactive: [1] 0.054 | [2] -0.017 | [3] -0.004 | [4] 0.017 | [5] -0.006 | [6] -0.015 | [7] -0.008 | [8] -0.041 | [9] 0.042 | [10] -0.02 | [11] 0.028 | [12] -0.008 | [13] 0.028 | [14] -0.014 | [15] 0.048 | [16] -0.005 | [17] -0.029 | [18] 0.007 | [19] 0.015 | [20] 0.03
